# Source: PubChem BioAssay (several laboratories)
# Hits are enriched below; roughly 1.8% of the tested compounds scored in any of these assays.
# PriA SSB inh: K. pneumoniae PriA-SSBct interaction inhibition | AlphaScreen SSBct-PriA binding, biotinylated peptide | inhibition, % at 33 µM | 430,000 tested, 0.6% active; in the data active means inhibition mostly above about 37%, no sharp cut-off; inactive means mostly below about 20%
# PrPC surface inh: reduces human prion protein on the cell surface. P04156. 370,000 tested, 0.43% active. inhibition, % at 13.8 µM. cell surface PrPC, TR-FRET read-out; in the data active means inhibition above about 24%
# PfHsp40 rescue: restores yeast growth despite PfHsp40 toxicity. S. cerevisiae expressing PfHsp40, growth rescue, ATP luminescence. 340,000 tested, 0.68% active. growth rescue, % at 12.5 µM; in the data active means growth rescue above about 28%, passing the limit was not always enough; inconclusive means no clear call, values can overlap the other calls;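 further: yeast W303a lacking pdr1 and pdr3 grown in galactose medium; growth measured after three days at 30 °C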
# MazEF act: activators of E. coli MazEF toxin-antitoxin RNase; P0AE70; 350,000 tested, 0.32% active; FAM/BHQ RNA-DNA oligo cleavage fluorescence, 5 h; activation, % at 20 µM; in the data active means activation above about 50%
# Target sequence (P0AE70 whole entry, looked up): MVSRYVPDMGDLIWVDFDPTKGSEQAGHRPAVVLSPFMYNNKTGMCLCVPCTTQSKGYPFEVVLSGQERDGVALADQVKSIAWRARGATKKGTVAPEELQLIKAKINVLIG
# PrP UTR inh: suppresses PrP 5' UTR mRNA reporter expression; 340,000 tested, 0.35% active; cell-based PrP 5' UTR mRNA reporter, plate reader; inhibition, % (test concentration not listed); in the data active means inhibition above about 52%
# A number is an active result; 0 = inactive; ? = inconclusive; - = not tested or not shown; + = active, no number.
SMILES,PriA SSB inh,PrPC surface inh,PfHsp40 rescue,MazEF act,PrP UTR inh
Cc1nc(-c2cccc(NC(=O)COc3ccc(Cl)cc3)c2)cs1,0,0,56,0,0
C/C(=N/NC(=O)c1ccc2c(c1)OCCO2)c1ccc([N+](=O)[O-])cc1,-,0,0,0,0
CCOc1cc(/C=C2\SC(=S)N(NS(=O)(=O)c3ccc(C)cc3)C2=O)ccc1O,0,0,59,0,0
O=C(O)c1cccc2c3c([nH]c12)CCCC3,0,0,128,0,0
CS(=O)(=O)c1ccc(C(=O)Nc2nc(-c3ccccn3)cs2)cc1,74.9,-,-,-,-
COc1cnc(-c2ccccn2)nc1Oc1c(C)cccc1C,49,0,0,0,0
O=C(c1ccccc1)c1cc(Br)ccc1NC(=O)c1cccc2ccccc12,0,-,-,-,-
COc1ccc(CCC(=O)NCCSc2ncc(-c3ccc(OC)cc3)[nH]2)cc1,38,-,-,-,-
O=C(Nc1nc(-c2ccccn2)cs1)C1=COCCO1,105.5,-,-,-,-
O=C1C2C3C=CC(CC3)C2C(=O)N1c1ccccc1 (centres undefined),0,0,0,0,0
N/C(=N\OC(=O)c1cccc(F)c1)c1ccccn1,-,0,0,0,0
COc1ccc(C(=O)COC(=O)[C@H](C)Nc2ccc(C(F)(F)F)cc2[N+](=O)[O-])c(OC)c1,0,0,0,0,0
C=CCn1c(SCn2nnc3ccccc3c2=O)nnc1-c1ccc(F)cc1,0,0,0,0,0
O=C(NCCn1ccnc1-c1ncccn1)C1c2ccccc2Oc2ccccc21,53.0,-,-,-,-
COc1ccc(-c2nc(C#N)c(N3CCOCC3)o2)cc1,54,-,-,-,-
Cc1csc(-c2cc(C(=O)NCc3cc(C(F)(F)F)cc(C(F)(F)F)c3)n[nH]2)c1,-,0,-,-,-
O=C(Cc1ccccc1F)N1CCN(c2ccc(-c3ccccn3)nn2)CC1,0,-,-,-,-
COc1ccc(N2CCn3c2nc2c3c(=O)n(CCCc3ccccc3)c(=O)n2C)c(OC)c1,0,0,0,814,0
COc1cnc(-c2ccccn2)nc1Sc1c(Cl)cccc1Cl,0,0,0,0,0
Cc1ccc(/C(=N\S(=O)(=O)c2ccc(Br)cc2)Nc2ccccc2C)cc1,-,0,0,0,0
COc1ccc2[nH]c(=O)c(CN(Cc3cccnc3)C(=O)Nc3ccccc3)cc2c1,0,0,288,0,0
CCSc1nsc(NC(=O)Nc2cccc(F)c2)n1,0,40,0,0,0
Cc1cccc(CCNC(=O)CN(C)S(=O)(=O)c2cnc[nH]2)c1,0,0,70,0,0
Cc1ccc(S(=O)(=O)c2ccc([N+](=O)[O-])cn2)cc1,0,70.3,163.7,0,0
COc1cccc(-c2cc3nc(-c4ccccc4)cc(N4CCCC(O)C4)n3n2)c1 (centres undefined),0,0,72,0,0
SMILES,PriA SSB inh,PrPC surface inh,PfHsp40 rescue,MazEF act,PrP UTR inh
Cc1ccccc1C=NNc1ccnc2cc(Cl)ccc12,0,-,-,-,-
COc1ccccc1-c1nc2n(n1)C(c1ccccc1Cl)C(C(N)=O)=C(C)N2 (centres undefined),0,0,0,0,0
COc1ccc(C=NNc2cc(C)nc3ccc(OC)cc23)c(OC)c1,41,-,-,-,-
COc1cnc(-c2ccccn2)nc1Sc1ccccc1Cl,83,0,0,0,0
COc1ccccc1-c1nnc(NC(=O)C2CCCN2S(=O)(=O)c2cccs2)o1 (centres undefined),75.0,0,-,0,-
O=C(NC(=S)Nc1ccc(CN2CCOCC2)cc1)c1ccco1,0,0,0,0,0
CCNc1nc(NCC)nc(C(=O)NN)n1,83,0,0,0,0
COc1ccc(CN2CCN(Cc3ccc(Br)cc3)CC2)c(OC)c1OC,0,0,0,0,0
O=C1NC(=S)S/C1=C\C=C\c1ccc([N+](=O)[O-])o1,0,0,0,0,0
Cc1ccc(NC(=O)COC(=O)CCC2CCCC2)cc1S(=O)(=O)N1CCOCC1,0,0,0,0,0
COc1ccc(CNc2ncnc3sccc23)cc1,0,0,865,0,0
Brc1ccc(-c2nn3c(-c4ccccn4)nnc3s2)o1,93,0,0,0,0
CC1C/C(=C/c2cccn2C)C(=O)/C(=C/c2cccn2C)C1 (centres undefined),0,0,0,+,0
CNC(=S)NNC(=O)c1cc(-c2cccnc2)nc2ccccc12,0,0,0,0,0
O=[N+]([O-])c1ccc(S(=O)(=O)c2ccccc2)nc1,0,0,288.6,0,0
O=C1C=C(c2ccccc2)C[C@H](c2cccs2)[C@H]1n1cnc([N+](=O)[O-])c1,0,0,0,0,0
Cc1nc2ccccc2c2oc(C(=O)NC3CC3)cc12,0,0,0,0,0
O=C(NC1CCCCN(Cc2cccc(Cl)c2)C1=O)c1ccccc1 (centres undefined),-,0,-,-,-
CCCCN(c1ccccc1)c1ncnc(N)c1[N+](=O)[O-],0,0,0,0,0
NC(=O)c1ccc(-n2nnnc2SCC(=O)Nc2ccccc2F)cc1,0,0,0,98,0
Cc1ccc(CN2C(=O)CCC2C(=O)NCc2ccc(F)cc2)cc1 (centres undefined),0,0,62.7,0,0
O=C(Nc1nc(-c2ccccn2)cs1)c1n[nH]c2c1CCCCC2,61.8,-,-,-,-
O=C(Cc1ccc(F)cc1)NCCS(=O)(=O)N1CCN(c2cccc(Cl)c2)CC1,38.4,0,0,0,0
O=C(O)c1ccc(Nc2cc(Cl)c3nonc3c2[N+](=O)[O-])cc1,0,0,0,0,0
Cn1cc(CC(=O)N2CCN(c3ccc(Cl)cc3)CC2)c2ccccc21,0,0,0,0,0
SMILES,PriA SSB inh,PrPC surface inh,PfHsp40 rescue,MazEF act,PrP UTR inh
CC(=O)Oc1c(I)cc(I)cc1C(=O)Nc1ccc(Cl)cc1,0,0,217,0,0
C#CCn1c(=NC(=O)CSCC(=O)NC2CCCCC2)sc2ccccc21,43,-,-,-,-
Cc1ccc(Cn2nnc(C(=O)Nc3cc(C)ccc3C)c2N)cc1,0,0,0,0,0
CCN1C(C)=C(C)S/C1=C1\SC(=S)N(C2CCCCC2)C1=O,0,0,0,354,0
CN1C=CC=C/C1=C(/C#N)c1nc(-c2ccccc2)cs1,99,-,-,-,-
CCCc1nc2ccc(NC(=O)c3cccs3)cc2c(=O)n1Cc1ccc(Cl)cc1,0,0,0,0,0
C=CCC(Nc1ccco1)c1ccccc1 (centres undefined),0,0,0,0,0
CCN(CC)c1ccc2cc(-c3nnc(-c4ccc(C)cc4)o3)c(=O)oc2c1,0,-,-,-,-
CC1=CC(C)(C)N2C(=O)C(=Nc3ccc(O)cc3)c3cccc1c32,40,0,0,0,0
c1ccc(-c2nn3c(-c4ccncc4)nnc3s2)nc1,59,-,-,-,-
CSc1nsc2nc(=O)c(/C=C3\C(C)=Nc4ccc(C)cc43)c(N)n12,-,0,0,0,0
Cc1csc(C(=O)NCCC(O)c2ccoc2)c1 (centres undefined),0,-,-,-,-
O=C(COc1ccc(Br)cc1)NN1C(=O)c2ccccc2C1=O,0,0,-,442,-
O=C(COc1ccc(Cl)cc1Cl)Nc1ccc(S(=O)(=O)N2CCOCC2)cc1,60.0,-,-,-,-
CC(C)(C)c1ccc(S(=O)(=O)Nc2ccc(-c3ccc(NS(=O)(=O)c4ccc(C(C)(C)C)cc4)cc3)cc2)cc1,0,-,-,-,-
